# Assay outcomes: PubChem, National Center for Advancing Translational Sciences (NCATS)
# MCF10A rereplic – DNA re-replication induction in MCF 10a cells. MCF 10A DNA re-replication, Hoechst nuclear intensity, 48 h. Potency, µM (highest dose often 46.1 µM), for inactives: at the top dose activity, positive = re-replication, most hits filed as activators. actives 2.9% (n = 350,000). AID 624296; note: % of control where 0% means no effect; nearly all actives have a fitted effect of over 50% in size
# KB-V1 MDR tox – KB-V1 MDR subline cytotoxicity. KB-V1 MDR cells viability, CellTiter-Glo, 72 h. Potency, µM (highest dose often 46.1 µM), hits mostly cytotoxic. actives 3.4% (n = 400,000). AID 1347076; note: % is set by controls: 0 for no effect and ±100 for the full control effect; nearly all actives have a fitted effect of over 60% in size
#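 Potencies derive from concentration-effect curves fitted to normalized luminescence (CellTiter-Glo) of KB-V1 cells treated for 72 h at 37 degrees C in phenol-red-free DMEM containing 10% FBS.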
# ELG1 DNA repair – inhibitors of ELG1-dependent DNA repair in HEK293T cells; HEK293T ELG1-luciferase reporter, luminescence, 16 h; DNA damage induced by 5-fluorouridine; actives 2.3% (n = 330,000); AID 504467; Potency, µM (highest dose often 46.1 µM), for inactives: at the top dose activity change, negative = inhibition, usual class: inhibitors; note: % is set by controls: 0 for no effect and ±100 for the full control effect; nearly all actives have a fitted effect of over 55% in size
#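 Reporter activity after DNA damage by 5-fluorouridine is monitored. Compound-treated cells incubate 16 hr at 37 °C, then ONE-Glo is added for 30 min before luminescence reading.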
# KB-3-1 cytotox – kills parental KB-3-1 adenocarcinoma cells | KB-3-1 viability, CellTiter-Glo ATP luminescence, 72 h | Potency, µM (titrated, usually from 46.1 µM), most hits filed as cytotoxic | actives 1.4% (n = 400,000) | AID 1347075; note: % is set by controls: 0 for no effect and ±100 for the full control effect; nearly all actives have a fitted effect of over 60% in size
#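 Multi-concentration cytotoxicity screen in KB-3-1 cells grown in DMEM lacking phenol red with 10% FBS. After 72 h at 37 °C with compound, ATP-dependent luminescence was recorded.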
# SW480 rereplic – inducers of DNA re-replication in SW480 colon cancer cells; SW480 DNA re-replication, Hoechst DNA content imaging, 48 h; Potency, µM (highest dose often 46.1 µM), inactives show at the highest dose re-replication activation, most hits filed as activators; actives 1.8% (n = 340,000); note: % of control where 0% means no effect; nearly all actives have a fitted effect of over 55% in size
#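 DNA re-replication was detected as more nuclei of elevated Hoechst intensity after 48 hr exposure to compound (23 nL pinned per well of 250 cells).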
# Active calls of the source: *; i = inactive; ? = inconclusive; . = not tested or not shown; ! = not active in a repeat; [ ] = remark or other dose. An excerpt weighted towards active compounds, which were near 8.1% of everything screened. Calls come from the whole dose curve; as a rule, active = well fitted curve in the direction sought with a large enough effect; inconclusive = small, poorly fitted or top-dose-only effect, or another doubt; inactive = no such curve, though single readings can be large; an effect the other way counts as inactive or inconclusive. Potency is the fitted concentration of half-maximal effect.
SMILES,MCF10A rereplic,KB-V1 MDR tox,ELG1 DNA repair,KB-3-1 cytotox,SW480 rereplic
CCc1cccc(NC(=O)Cn2cc3c(n2)CCCC3)c1,-1%,i,-3%,i,-1%
CC(NC(c1ccccc1)c1ccccc1)C(=O)N1CCCc2ccccc21 (stereo not given),?,13µM*,-7%,18µM*,-2%
COc1ccc(NC(=O)c2cc(F)c(F)cc2Cl)cc1Cl,-6%,i,?,i,7%
COc1cccc(C(=O)NC2CCCc3ccccc32)c1OC (stereo not given),6%,?,0%,i,-2%
CNc1cccc(-c2ccc(C(=O)N3CCOCC3)cc2)n1,.,i,.,i,.
COCCCNC(=O)C[C@@H]1C[C@@]2(C(=O)OC)CC(C)(C)CC=C2N(Cc2ccco2)C1=O,.,?,.,i,.
COc1ccc(OC)c(S(=O)(=O)NCCc2sc(-c3cccnc3)nc2C)c1,.,?,.,i,.
COc1ccc(C2=NCCNC(C(F)(F)F)=C2)cc1,-2%,i,0%,i,2%
Cc1ccc(S(=O)(=O)N(CCCc2c(C)nc(N)[nH]c2=O)Cc2ccc([N+](=O)[O-])cc2)cc1,.,i,.,i,.
CC(C)c1ccc(NC(=O)Nc2cnccn2)cc1,4.1µM*,?,?,4.1µM*,?
O=C(Nc1ccc(N2CCN(C(=O)c3ccco3)CC2)cc1)c1ccc(F)cc1,17%,i,21µM*,i,2%
Cc1ccc(-c2nnc3c(C(F)(F)F)nc4ccccc4n23)cc1,?,21µM*,8%,?,16µM*
O=C(NC1CCCCC1)C(c1cccnc1)N(C(=O)CCl)c1ccc(F)cc1 (stereo not given),18µM*,16µM*,21µM*,i,2.1µM*
O=C(Oc1ccccc1)c1ccc(COC(=O)c2cnccn2)cc1,-2%,i,-18%,i,?
CC(=O)Nc1ccc(S(=O)(=O)NC2=C(N3CCN(Cc4ccccc4)CC3)C(=O)c3ccccc3C2=O)cc1,?,18µM*!,?,?,?
Cc1c(Cl)cccc1NC(=S)NCc1ccccc1Cl,?,?,-3%,?,-1%
COc1ccc2[nH]c(=O)c(CNC3CCCCC3)cc2c1,3%,i,4%,i,-3%[9.22 µM]
CN(CC(=O)N1CCN(c2ccccc2)CC1)C1CCCc2ccccc21 (stereo not given),?,?,-1%,i,5%
COc1ccc(N2CCN(CCNC(=O)c3ccc4nc5ccccc5c(=O)n4c3)CC2)cc1,-4%,i,?,i,-2%
COc1ccc(/C=C/C(=O)Nc2cccc(S(=O)(=O)N3CCOCC3)c2)cc1OC,9%,i,21µM*,i,?
CCCCCCCCn1ccc(=N)cc1,0%,i,0.73µM*,5.8µM*,-2%
FC(F)(F)c1cnc(C(c2ccccn2)c2ncn[nH]2)c(Cl)c1 (stereo not given),?,?,26µM*,i,?
CC(C)(C)c1ccc(C(=O)N2CCC(=O)N(C(COCc3ccccc3)Cc3ccccc3)CC2)cc1 (stereo not given),21µM*,?,?,?,?
COc1ccc(N2CCN(c3cc(C(=O)NC4CCCCC4)ncn3)CC2)cc1OC,.,15µM*,.,i,.
Cc1nc(-c2cccnc2)sc1C(=O)Nc1ccc(F)cc1F,1%,i,-15%,i,-7%
SMILES,MCF10A rereplic,KB-V1 MDR tox,ELG1 DNA repair,KB-3-1 cytotox,SW480 rereplic
O=C(Nc1ccc(F)cc1)C(Sc1nc2ccccc2[nH]1)c1ccccc1 (stereo not given),12µM*,?,-2%,?,?
Cc1cc(C)n(CCc2nc(-c3ccc(C(C)(C)C)cc3)cs2)n1,?,16µM*,-6%,i,14%
Cc1ccc(C(=O)/C=C/c2ccc(-c3ccccc3[N+](=O)[O-])o2)cc1,-2%,i,2%,i,-1%
O=C(CN1C(=O)c2cccc3cccc1c23)N1CCN(c2ccccc2)CC1,23µM*,i,28%,i,?
Cc1cc(C)cc(OC(=O)CS(=O)c2ccc(C(F)(F)F)cc2[N+](=O)[O-])c1 (stereo not given),12µM*,?,?,?,?
Cc1cc2nc(-c3ccc(SCC(=O)Nc4ccc(S(=O)(=O)NC5CC5)cc4)nc3)[nH]c2cc1C,21µM*,i,?,i,?
CCC(OC(=O)c1nsc(Cl)c1Cl)C(=O)NCc1cccs1 (stereo not given),0%,i,11%,i,-5%
CCCN(CCC)C(=O)C1CCN(c2cc(C)nc3c(-c4ccc(OC)c(OC)c4)c(C)nn23)CC1,8%,i,6.5µM*,i,-17%
Cn1c(-c2c(N)n(CCc3ccccc3)c3nc4ccccc4nc23)nc2ccccc21,?,15µM*,9.2µM*,?,8.2µM*
COc1ccccc1C(=O)Nc1nnc(CCc2ccccc2)s1,?,?,-16%,12µM*,6.5µM*
Cc1cccc(-c2cc(C(=O)N3CCCc4ccccc43)c3ccccc3n2)c1,10%,?,7.3µM*,i,-1%
Cc1ccc(-c2[nH]ncc2/C=C(\C#N)C(=O)NC2CCCCC2)cc1,?,i,9.2µM*,i,-2%
Cn1c(CNC(=O)c2ccc3c(c2)OCO3)nnc1SCC(=O)Nc1ccccc1Cl,-3%,i,0%,i,-6%
C=CCc1cccc(/C=N/NC(=O)CNc2ccccc2OC)c1O,?,?,?,?,16µM*
Cc1ccc(C(=O)O/N=C\c2ccc(N3CCCCC3)c([N+](=O)[O-])c2)cc1,9%,7.3µM*,8%,?,-1%
O=C(c1cc(-c2ccncc2)nc2ccccc12)N1CCN(c2ccc(N3CCOCC3)nn2)CC1,-4%,i,-24%,i,1%
N#Cc1sc2nc3c(c(-c4ccco4)c2c1N)CCCC3,26%,?,0%,i,-2%
CCn1c(=O)c([N+](=O)[O-])c(N2CCSCC2)c2ccccc21,?,i,6.5µM*,?,-3%
COc1cc(-c2cc(C(=O)OCC(=O)NC3CC3)c3ccccc3n2)cc(OC)c1OC,-21%,i,12µM*,i,-9%
CCN(CC)S(=O)(=O)c1ccc(N2CCOCC2)c(NC(=O)c2sccc2C)c1,?,i,18µM*,i,3%
CCCCCn1c(SCC(=O)OCC)nc2cc(C(=O)NCc3ccco3)ccc2c1=O,9%,21µM*,-22%,i,-7%
O=C(CCC(=O)OCC(=O)c1ccc([N+](=O)[O-])cc1)NC1CCCCC1,-68%,i,-1%,i,?
COC(=O)c1ccc(/C=C2\Oc3ccccc3NC2=O)cc1,6.5µM*,?,?,i,?
